Data taken from PubChem BioAssay (NCATS).
Records with an inconclusive call do not appear. Values without a mark were called inactive. The call rests on the fitted dose curve; in most records, active means well fitted inhibition curve with a large enough effect; inconclusive means small, poorly fitted or top-dose-only effect; inactive means no such curve, though single readings can be large or run the other way.

Target: Retinaldehyde dehydrogenase 3 (Homo sapiens) (UniProt P47895)
Assay: qHTS for Inhibitors of the Aldehyde Dehydrogenase Family (ALDH1A3) Primary screen (AID 2061315);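 further: plate controls were DMSO vehicle for no effect and reference inhibitor for full effect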
Settings: ALDH inhibition qHTS; series mostly up to 56 µM; activity change, negative = inhibition: at the top concentration

SMILES | activity change, negative = inhibition
CC(C)c1ccccc1-c1nc(NCc2ccc(-c3cccnc3)cc2)c2sccc2n1 | -16.7%
Cc1cc2c(s1)c1cnn(Cc3ccc(F)c(F)c3)c(=O)c1n2C | 2.61%
COc1ccc(-c2csc(N3CCC(C(N)=O)CC3)n2)cc1OC | -9.09%
Cc1cc2c(s1)c1cnn(Cc3ccc(F)cc3Cl)c(=O)c1n2C | 8.57%
Cc1cc(C)nc(NC(=S)N2CCN(c3nncs3)CC2)c1 | -3.38%
N#CC1=C(Nc2nc3ccccc3o2)OC2=C(C(=O)CCC2)C1c1[nH]ncc1Cl (stereo not given) | -7.85%
C=C1C(=O)O[C@@H]2/C=C(/C)[C@@H](OC(C)=O)C/C=C(\C)C[C@@H](OC(=O)/C(=C/CO)CO)[C@@H]12 | -10.5% [at 28 µM]
COCCN(CCOC)c1nc(C)nc2c1nc(-c1ccccc1)n2CCCN(C)C | 9.27%
CCC(OC(=O)c1ccc(S(C)(=O)=O)c([N+](=O)[O-])c1)C(=O)NC1C2CC3CC(C2)CC1C3 (stereo not given) | 6.09%
COc1cc(O)c(C(CC(=O)N2CCCC(C)C2)c2ccc(OC)c(OC)c2)c(OC)c1 (stereo not given) | 2.45% [at 114 µM]
CCOc1ccc(CCNC(=O)c2cc3sccc3n2Cc2ccccn2)cc1OCC | -14.3%
Cc1ccc(OCCn2c(CCNC(=O)CCc3ccccc3Br)nc3ccccc32)cc1 | -1.39%
Cc1cc2c(s1)c1cnn(Cc3ccc(C(C)C)cc3)c(=O)c1n2C | 20.2%
COc1ccccc1CNC(=O)Nc1nnc(-c2ccncc2)s1 | 2.46%
Cc1ccc(S(=O)(=O)Nc2cnccc2C(=O)Nc2nc(-c3ccncc3)cs2)cc1 | 10.5%
O=C(O)CCc1cc(F)c(S(=O)(=O)N2CCN(S(=O)(=O)c3ccc4c(c3)OCCO4)CC2)cc1F | 3.33%
O=C(c1ccc2c(c1)ncn2-c1ccc(C(F)(F)F)cc1)N1CCCCC1 | -25%
O=C(O)c1c(-c2ccccc2)no[n+]1[O-] | -1.36%
CCOc1ccccc1-c1nnc2n1N=C(c1ccc(OC)c(OC)c1)CS2 | 1.1%
COC(=O)c1ccc(O)c2ncccc12 | 6.83%

SMILES | activity change, negative = inhibition
COc1cccc(CNc2ccc(S(=O)(=O)Nc3nc4ccccc4o3)cc2)c1O | -14%
O=C(Nc1ccc(-c2ccccc2)cc1)[C@H](Cc1ccc(O[S+](=O)([O-])c2cccc3cnccc23)cc1)N[S+](=O)([O-])c1cccc2cnccc12 | 2.98%
CC1(C)CC[C@]2(C(=O)O)CC[C@]3(C)C(=CCC4[C@@]5(C)C[C@@H](O)[C@H](O)[C@@](C)(CO)C5CC[C@]43C)C2C1 (stereo not given in full) | 13.1% [at 28 µM]
Cc1ccc(S(=O)(=O)Nc2cnccc2C(=O)Nc2nc(-c3cc4ccccc4o3)cs2)cc1 | 5.64%
CC1=CC(=O)CC(C)(C)C1CCC(C)OC1OC(COC(=O)c2cc(O)c(O)c(O)c2)C(O)C(O)C1O (stereo not given) | -23% [at 28 µM]
CCN1CCN(c2cc(-c3ccc(F)cc3)c3c(n2)CCCCCC3)CC1 | -9.85%
O=C(OCC#CCSc1nnc(-c2cccc(F)c2)o1)c1ccc(F)cc1 | 2.38%
Cc1ccc(C(=O)Nc2ccc(N3CCOCC3)cc2)cc1 | -13%
Cc1cc(C)nc(NC(=S)N2CCN(c3cc(C#N)cc(C#N)c3)CC2)c1 | -18.4%
CCCn1c(C)nc2c(NC(C)CN(C)C)nc(C)nc21 (stereo not given) | 3.53%
N#Cc1ccccc1CNc1nc2ncc(Br)cc2[nH]1 | 3.75%
O=C(O)c1ccc2c(c1)C(=O)N([C@H](Cc1ccc(Cl)cc1)C(=O)O)C2=O | -2.7%
COc1cc2nc(N3CCN(C)CC3)nc(NCCN(C)C)c2cc1OC | -8.88%
CC(C)CC(O)C(=O)Nc1cc(C(F)(F)F)ccc1Cl (stereo not given) | 3.15%
COc1cc(O)c(C(CC(=O)N2CC(C)OC(C)C2)c2ccc3c(c2)OCO3)c(OC)c1 (stereo not given) | -4.95%
COc1cc(C2CC(=O)Nc3c2cc(Br)c2ccccc32)cc(OC)c1OC (stereo not given) | 6.9%
Cc1cc2c(s1)c1cnn(Cc3ccc(F)c(Cl)c3)c(=O)c1n2C | 4.08%
COc1ccccc1C(=O)Nc1nc(-c2ccccc2)cs1 | -1.59%
O=C([C@H](Cc1ccc(O[S+](=O)([O-])c2cccc3cnccc23)cc1)N[S+](=O)([O-])c1cccnc1)N1CCN(c2ccccc2)CC1 | -4.26%
CCC(=O)NC(c1cccs1)c1ccc2cccnc2c1O (stereo not given) | 35.9%
